Measured values published in PubChem BioAssay AID1851 (National Center for Advancing Translational Sciences (NCATS), 2009).
The campaign covered roughly 16,000 compounds. About 4,000 (25%) were called active. Another 26% or so got no clear call; they are omitted. Only a sample is shown. Unmarked numbers belong to inactive results. The call rests on the fitted dose curve; in most records, active means well fitted curve in the direction sought with a large enough effect; inconclusive means small, poorly fitted or top-dose-only effect, or effect the other way; inactive means no such curve, though single readings can be large or run the other way.

The compounds below were run against Cytochrome P450 2C9 (Homo sapiens) (UniProt P11712) (assay: Cytochrome panel assay with activity outcomes). Settings: recombinant CYP, pro-luciferin dealkylation, luminescence, p450-cyp2c9; series mostly up to 57.1 µM; activity, negative = inhibition: at the top concentration.
On the % scale 0 is the no-effect control and ±100 the full control effect.

Chain of Cytochrome P450 2C9 (Homo sapiens) (P11712 whole entry, looked up): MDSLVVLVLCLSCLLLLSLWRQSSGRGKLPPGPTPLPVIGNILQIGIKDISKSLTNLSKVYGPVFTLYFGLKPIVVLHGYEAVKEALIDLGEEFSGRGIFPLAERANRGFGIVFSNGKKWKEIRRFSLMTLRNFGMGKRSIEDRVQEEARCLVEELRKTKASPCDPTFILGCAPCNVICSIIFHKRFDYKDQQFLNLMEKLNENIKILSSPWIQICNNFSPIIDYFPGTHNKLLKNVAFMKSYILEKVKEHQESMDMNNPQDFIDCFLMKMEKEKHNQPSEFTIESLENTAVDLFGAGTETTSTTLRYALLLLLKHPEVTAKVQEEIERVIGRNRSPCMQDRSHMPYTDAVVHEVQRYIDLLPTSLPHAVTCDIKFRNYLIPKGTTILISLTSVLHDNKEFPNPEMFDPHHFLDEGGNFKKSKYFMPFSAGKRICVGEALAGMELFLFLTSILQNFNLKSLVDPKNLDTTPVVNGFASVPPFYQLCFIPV

Structure (SMILES) | AC50 | activity, negative = inhibition
COc1ccc(-n2c(=O)c(-c3cc(F)cc(F)c3)nc3cnc(N4CCNCC4)nc32)cc1 | – | -19.9%
O=C1c2ccccc2C(=O)c2c1ccc(C(=O)O)c2-c1ccc2ccccc2c1 | 1.58 µM (active) | –
CC(C)CC(=O)N[C@H](C(=O)N[C@H](C(=O)N[C@@H](CC(C)C)[C@H](O)CC(=O)N[C@@H](C)C(=O)N[C@@H](CC(C)C)[C@H](O)CC(=O)O)C(C)C)C(C)C | – | 0.404% [at 25.6 µM]
COc1cccc(C(=O)NCCN2CCN(c3ccc(Cl)cc3)CC2)c1 | – | 14.4%
COc1ccc(Cn2nnnc2C(c2ccccc2Cl)N2CCC(C(N)=O)CC2)cc1 (configuration not stated) | 15.8 µM (active) | –
CN1CCN(c2ncc3nc(-c4cc(F)cc(F)c4)c(=O)n(CCc4ccccc4)c3n2)CC1 | – | -4.14%
CC(=O)N1CCc2cc(Br)cc(S(=O)(=O)N3CCN(C(=O)c4ccco4)CC3)c21 | 5.01 µM (active) | –
CN(C)CCn1c(=O)n(Cc2ccco2)c(=O)c2c3c(sc21)CCCCC3 | 14.1 µM (active) | –
O=C(c1cc(C(F)(F)F)cc(C(F)(F)F)c1)N1CCC2(CCCN(Cc3nccs3)C2)CC1 | – | 29.9%
COc1ccc(C(=O)N2CCC[C@@]3(CCN(C(=O)Nc4ccccc4)C3)C2)cc1 | – | -9.88%
COc1ccc(C(=O)NNC(=S)NC(=O)c2ccco2)cc1 | 7.08 µM (active) | –
N[C@@H](COP(=O)(O)O)C(=O)O | – | 1.4%
O=C(O)Cc1cccnc1 | – | 12.8% [at 11.4 µM]
Cc1ccc(C(=O)Cn2nnc3c(sc4nc5c(c(-c6ccccc6)c43)CCC5)c2=O)cc1 | 3.55 µM (active) | –
O=S(=O)(c1cnccc1N1CCN(/N=C/c2ccccc2)CC1)N1CCCCC1 | 17.8 µM (active) | –
CCN(CC)C(=O)C1=C(C)NC(=S)NC1c1cn(-c2ccccc2)nc1-c1ccc(Cl)cc1 (configuration not stated) | – | -22.4%
Cc1cc2c(nc1C)CCCN2C[C@@H](O)CN1CCN(C)CC1 | – | 29.4% [at 11.4 µM]
CCNC(=O)CSc1nnc(C2CC2)n1-c1ccccc1 | – | -23.2%
Cc1ccccc1Oc1ccc(-c2nc(N)nc(N)n2)cc1 | 8.91 µM (active) | –
COc1ccccc1-c1cc(NCc2cccnc2)ncn1 | – | -17.3% [at 2.29 µM]
CCN1CCN(c2nn3c(=O)c4ccccc4nc3c3ccccc23)CC1 | – | -10.3%
O=C(c1cc2sccc2n1Cc1ccccc1)N1CCN(c2nc3ccccc3s2)CC1 | 2.82 µM (active) | –
Cc1ccc(C)c(-c2nn(-c3cc(N4CCN(CCO)CC4)ccc3[N+](=O)[O-])c(=O)c3ccccc23)c1 | 12.6 µM (active) | –
O=C(O)Cn1c(-c2ccccc2)nc2ccccc21 | – | -9.81%
O=C(O)CCC(=O)N1CCOc2ccc(Cl)cc21 | – | 0.992%
COc1cccc2c1C(=N)c1c(O)c3c(c(O)c1C2=O)C[C@](O)(C(C)=O)C[C@@H]3O[C@H]1C[C@H](N)[C@@H](O)[C@H](C)O1 | – | -16.6% [at 11.4 µM]
Cn1cccc1C(=O)N1CCC2(CCCN(Cc3ccncc3)C2)CC1 | 1.58 µM (active) | –
